Test results: PubChem BioAssay AID2315 (National Center for Advancing Translational Sciences (NCATS), 2010)
The whole screen tested about 290,000 compounds, of which about 27,000 (9.3%) were called active. The sample holds actives, similar compounds and a random draw of the others, so the mix is not that of the screen. Unmarked numbers belong to inactive results. Cut-off read from the data, not from the text of the source: active = inhibition mostly above about 28% (no sharp cut-off); inactive = mostly below about 43%.

Assay: A qHTS for Small Molecule Inhibitors of Shiga Toxin; note: 0% is about no effect
Settings: Vero cells, Shiga toxin protein synthesis inhibition reporter; at 38.7 µM, active compounds read high

Row | Compound | inhibition
1 | Cc1ccc(NC(=O)Cc2nnc(SCC(=O)Nc3nncs3)n2C)cc1 | -6.25%
2 | O=C(Oc1ccc(Br)cc1)c1cccnc1 | 22.6%
3 | O=C(CSc1nc(-c2ccco2)cc(C(F)(F)F)n1)NCc1cccs1 | -12.1%
4 | O=C(CP(=O)(c1ccccc1)c1ccccc1)N1CCOCC1 | -5.31%
5 | Cc1cccc(OCC(=O)NCCNC(=O)c2cccnc2)c1 | -6.35%
6 | COc1ccc(CCNC(=O)c2cnc(Cl)c(Cl)c2)cc1 | -1.83%
7 | O=c1oc2ccccc2cc1-c1csc(Nc2ccc(O)cc2)n1 | 111% (active)
8 | COC(=O)Cc1ccc(N(Cc2ccccc2F)S(=O)(=O)c2ccc(Br)cc2)cc1 | 9.28%
9 | O=C(O)c1cc2c(cc1NC(=O)c1c(F)cccc1Cl)OCCCO2 | -14.4%
10 | COc1cc(/C=C2/C(=O)ON=C2C)ccc1OCc1cccc(F)c1 | 55.1% (active)
11 | Cc1cccc(C)c1OCC(=O)NC(Cc1c[nH]c2ccccc12)C(=O)O (stereo not given) | -4.32%
12 | COc1ccc(CCN(C(=O)COc2ccccc2)c2nc(-c3ccccc3)cs2)cc1OC | -8.73%
13 | COc1cccc(CN(C)CC(O)COC(c2ccccc2)c2ccccc2C)c1 (stereo not given) | -8.7%
14 | CCNC(=O)CCc1nc(-c2ccc(C(C)(C)C)cc2)no1 | 42.8% (active)
15 | CCOC(=O)C1CCN(C(=O)COc2cccc3ccccc23)CC1 | 34.7% (active)
16 | COc1ccc(CNC(=O)CSc2n[nH]c(N)n2)cc1OC | 0.155%
17 | COc1ccc(OC)c(/C=C/C(=O)OCC(=O)Nc2ccc3c(c2)OCCO3)c1 | -11%
18 | CCc1ccc(NC(=O)N2CCN(c3ccccc3)CC2)cc1 | 20.1%
19 | Cc1nc(-c2ccc(F)cc2)c(CC(=O)N2CCN(S(=O)(=O)c3ccc(F)cc3)CC2)s1 | 26.6%
20 | O=C1COc2ccc(S(=O)(=O)NCCc3ccc(Cl)cc3)cc2N1 | 2.79%
21 | O=C(NCCN1CCOCC1)c1ccc2c(c1)ncn2C1CCCC1 | -8.3%
22 | CCN(CC)c1ccc(/C=N/NC(=O)CNC(=O)c2cccnc2)cc1 | -12.8%
23 | O=C(C1CC(=O)N(c2ccc(Br)cc2)C1)N1CCCC1 (stereo not given) | -22.5%
24 | CSCCC(NS(=O)(=O)c1ccc(C)cc1)C(=O)N1CCCC1 (stereo not given) | -8.89%

Row | Compound | inhibition
25 | CN(CCOc1ccccc1)C(=O)c1cc(COc2c(F)cccc2F)on1 | 28.4%
26 | Cc1ccc(NC(=O)C(CC(=O)O)C2CCCO2)c(C)c1 (stereo not given) | -1.94%
27 | CCc1cc2c(NC(Cc3ccccc3)C(=O)O)ncnc2s1 (stereo not given) | -7.1%
28 | O=S1(=O)CCO[C@H]2Cc3ccccc3[C@H]2N1Cc1ccccc1 | -2.08%
29 | Cc1c(S(=O)(=O)N2CC(C)CC(C)C2)c(=O)n(C)c(=O)n1C (stereo not given) | -33.2%
30 | CCCCOP(=O)(c1ccc(N(C)C)cc1)C(O)c1cc(OC)ccc1OC (stereo not given) | -2.17%
31 | COc1ccc(NS(=O)(=O)c2ccc(NC(C)=O)cc2)cc1OC | -6.59%
32 | Cc1cc(NC(=O)CSc2nc(C(C)C)nc3sc4c(c23)CCC(C)C4)no1 (stereo not given) | 22.7%
33 | COc1ccc(-n2nc(C(=O)NCC(=O)N3CCCCCC3)c3ccccc3c2=O)cc1Cl | -9.59%
34 | COc1ccc(-c2nnc(SC(=O)N3c4ccccc4Sc4ccccc43)o2)cc1 | 18.6%
35 | COc1ccc(OC)c(/C(C)=N\NC(=O)c2cc3cc(Cl)ccc3n2C)c1 | -10.1%
36 | CCOc1ccccc1NC(=O)CCc1nnc2ccc(NCc3ccco3)nn12 | -9.81%
37 | CCc1ccc(OCC(=O)NCC(c2ccc(Cl)cc2)N2CCCCC2)cc1 (stereo not given) | -3.91%
38 | CCC1S/C(=N/N=C/c2ccco2)NC1=O (stereo not given) | 22%
39 | Cc1ccc(NC(=S)Nc2ncccc2C)c(C)c1 | 54.2% (active)
40 | O=S(=O)(NC1CCCCC1N1CCCCC1)c1ccc(Cl)cc1 (stereo not given) | -21.5%
41 | COc1ccc(C2NC(=O)c3ccccc3N2)cc1 (stereo not given) | 62.6% (active)
42 | CCSc1nc2sc3c(c2c(=O)n1-c1ccc(C)cc1)CCN(C)C3 | -6.21%
43 | Cc1ccc2cc(/C=N/NC(=O)[C@@H]3CCCN3)c(Cl)nc2c1 | 54.3% (active)
44 | COc1cc(OC)c2c(c1C(CCN1CCCCC1)c1ccc(N(C)C)cc1)OC(=O)CC2c1ccc(N(C)C)cc1 (stereo not given) | -7.65%
45 | Cc1c(C(=O)N2CCCC2)c(S(=O)(=O)NCC(C)c2ccccc2)c(C)n1C (stereo not given) | -3.94%
46 | C/C(=N\NC(=O)c1ccc(C)cc1)C1C(=O)c2ccccc2C1=O | 40.4% (active)
47 | CC(C)CC(=O)c1c[nH]c(C(=O)NCc2ccccc2)c1 | -10%
48 | CCCCOC(=O)Nc1nnc(CC(=O)NCc2ccccc2)s1 | -13.9%

Row | Compound | inhibition
49 | COc1ccccc1N1CCN(C(=O)c2cc3c(-c4ccc(Cl)cc4)nn(C)c3s2)CC1 | 19.3%
50 | Cc1cc(C)nc(N/N=C/c2ccc([N+](=O)[O-])o2)n1 | 12.2%
51 | COc1ccc2cc(-c3[nH]ncc3CNCCn3nc(C)cc3C)ccc2c1 | 67.7% (active)
52 | CCCc1cc(=O)[nH]c(SCC(=O)N2C(C)CCCC2C)n1 (stereo not given) | 1.9%
53 | O=C(NC(=S)Nc1ccc(Cl)cc1Cl)C1CC1 | 97.9% (active)
54 | COc1cccc(CCNC(=O)c2cccc(NC(=O)C3=C(C)OCCS3)c2)c1 | -2.41%
55 | Cc1cnc(CN(C)C(=O)C2CCC(=O)N(CCc3cccc(F)c3)C2)[nH]1 (stereo not given) | -1.92%
56 | CN(Cc1ccccc1Cl)C(=O)C1CCC(=O)N(CCc2cccc(F)c2)C1 (stereo not given) | 2.46%
57 | O=C(N/N=C/c1cccc(OC(=O)c2ccc([N+](=O)[O-])cc2)c1)c1cccnc1 | -3.03%
58 | COc1ccc(Nc2ncnc3sc(-c4ccccc4)cc23)c(OC)c1 | 4.65%
59 | COc1ccc(Cc2nnnn2CC(=O)O)cc1 | 18.4%
60 | Cc1cc(N/C=C\C(=O)c2ccc(Cl)c(Cl)c2)no1 | 59.9% (active)
61 | CCOc1cccc(-n2nnnc2-c2ccc(OC)cc2)c1 | 0.378%
62 | O=C(c1ccco1)N1CCN(Cc2cccc(C(F)(F)F)c2)CC1 | -13.9%
63 | CC(=O)N1CCN(C(=O)C2(NC(=O)Nc3ccc(C)cc3)CCCCC2)CC1 | 23.1%
64 | CC(C)c1ccc(Cc2nnc(NCCCO)[nH]c2=O)cc1 | -6.37%
65 | Cc1ccc(NC(=O)c2csc3c2CCCC3)cc1 | 110% (active)
66 | CCOC(=O)c1[nH]c2ccc(OC)cc2c1NC(=O)CCN1CCN(Cc2ccccc2)CC1 | -3.91%
67 | O=C(NCc1cc(F)cc(C(F)(F)F)c1)C1CCC(=O)N(C2CCCC2)C1 (stereo not given) | 40.9%
68 | Cc1cccc(N(C)C(=O)c2cc(S(=O)(=O)N3CCCCC3)c[nH]2)c1 | -6.21%
69 | C/C(CC(=O)Nc1ccc(Cl)cc1)=N\NC(=O)C(=O)NCCO | 12%
70 | Cc1cccc(CS(=O)(=O)c2ncc(Cl)c(C(=O)Nc3ccc(F)cc3)n2)c1 | 53.3% (active)
71 | CC(C)OCCCNC(=O)CN1C(=O)/C(=C/c2ccccc2F)Oc2ccccc21 | -4.44%
72 | Cc1ccc(C(=O)/C=C/Nc2ccc(S(=O)(=O)Nc3onc(C)c3C)cc2)cc1 | 67.9% (active)

Row | Compound | inhibition
73 | COc1ccc(-c2cc(C(=O)NC(C(=O)O)C(C)C)c(C)o2)cc1OC (stereo not given) | 46.9%
74 | COc1ccccc1NC(=O)c1ccc(N2CC3CC(C2)c2cccc(=O)n2C3)c(NC(=O)c2cccnc2)c1 (stereo not given) | 7.14%
75 | CCc1ccc(NC(=O)c2ccc(Cn3cc([N+](=O)[O-])cn3)cc2)cc1 | 51.8%
76 | O=S(=O)(c1ccc(Cl)s1)N1CCC2(CC1)OCCO2 | 6.74%
77 | O=C(NCCc1ccccc1)c1ccc2c(c1)N(Cc1ccccc1)CCS2 | 59.8% (active)
78 | O=C(Nc1ccc(S(=O)(=O)Nc2nccs2)cc1)c1cccc(S(=O)(=O)N2CCOCC2)c1 | -3.68%
79 | CCc1c(C)nc(SCC(=O)NC2CCCC2)[nH]c1=O | -6.89%
80 | Cc1ccc(F)c(NC(=O)CCOc2ccccc2C)c1 | 2.89%
81 | CC1CN/C(=C\C(=O)c2ccc(Br)cc2)C(=O)N1 (stereo not given) | 67.3% (active)
82 | O=C(CNC(=O)c1ccccc1)Oc1ccc([N+](=O)[O-])cc1 | -10.1%
83 | O=C(CCc1ccccc1)NNC(=O)c1ccc(Br)cc1 | 34.5%
84 | O=C(CSc1nc2ccccc2o1)N/N=C/c1ccccc1C(=O)O | 41.2%
85 | NC(=O)COC(=O)c1ccc2c(c1)C(=O)N(Cc1ccco1)C2=O | -6.38%
86 | CCOC(=O)[C@H]1[C@H]2COc3cc(OC)ccc3[C@@H]2N2C(=O)N(c3ccc(Br)cc3)C(=O)[C@@]12C | -9.26%
87 | Cc1cccc(C(=O)N2CCCC(Nc3ccc(C(C)C)cc3)C2)n1 (stereo not given) | 19.6%
88 | O=C1C2C3C=CC(C4CC34)C2C(=O)N1/N=C/c1ccc(-c2ccccc2[N+](=O)[O-])o1 (stereo not given) | 61.9%
89 | COc1ccc(-c2cc(C(=O)n3cnc4ccccc43)c3ccccc3n2)cc1 | 6.77%
90 | CC(C)=C(NC(=O)c1ccco1)C(=O)NCCc1nc2ccccc2[nH]1 | 7.12%
91 | CC(C)n1c(=O)c(C=Nc2ccc(Br)cc2)c(O)n(Cc2ccco2)c1=O | -2%
92 | COc1ccc(-c2nc(CCNC(=O)c3ccc(Br)o3)cs2)cc1 | 20.3% (active)
93 | COc1ccc(-c2nn(-c3ccccc3)cc2C(=O)Nc2nccs2)cc1OC | 12.9%
94 | COC(=O)c1ccc2ccccc2c1OC1OC(CO)C(O)C(O)C1NC(C)=O (stereo not given) | -11.3%
95 | Cc1ccc(C(=O)NCCNC(=O)c2cnccn2)cc1 | 3.15%
